From the supplement of paper PMC10849652
Of roughly 7,900 targets only a part is listed; those with a hit were picked by preference. About 0.6% of all pairs of compound and target were hits. A number with no mark means an inactive call.

How the values were obtained:
Assay in all cases: log2 fold change, soluble protein after heating vs DMSO (PISA); higher = thermal stabilisation; K562 cells, 10 uM, 30 min; active = over 0.2 and 3.5 SD of the protein, either way, in both replicates (recomputed)
[1] = compound: C#Cc1cccc(Nc2ncnc3cc(OCCOC)c(OCCOC)cc23)c1 [erlotinib]
How it was run: (§1)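 Aliquots of K562 cells (2×10^6 cells/mL) treated with 10 μM compound for 30 min were heated for 3 min over 48°C-58°C. After pooling and extraction in PBS with 0.5% NP-40 at 4°C, soluble protein from a 21,000xg, 90 min spin was quantified by TMTpro 16plex LC-MS/MS with channel sums equalised. Thermal stability is expressed against control samples, from duplicates, as a log2 fold change.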

[2] = compound: C/C(=N\NC(=O)C1=CC(=CC=C1)S(=O)(=O)N2CCOCC2)/C3=C(C=CC(=C3)Cl)O
How it was run: as §1

[3] = compound: C1=CC(=C(C=C1Cl)C2=NC3=NC=CN=C3C(=N2)NC4=CC=NC=C4)F
How it was run: as §1

[4] = compound: C1=CC(=CC=C1C2=NC3=C(N2)C=C(C=C3)C(=O)N)OC4=CC=C(C=C4)Cl
How it was run: as §1

[5] = compound: C1=CC2=C(C=CC(=C2)/C=C\3/C(=O)NC(=NCC4=CC=CS4)S3)N=C1
How it was run: as §1

[6] = compound: C1=CC2=NC=CN=C2C=C1/C=C/3\C(=O)NC(=O)S3
How it was run: as §1

[7] = compound: C1=CC=C(C=C1)C2=NC(=C(N2)C3=CC=NC=C3)C4=CC(=C(C=C4)Cl)O
How it was run: as §1

[8] = compound: C1=CC=C2C(=C1)C3=NNC4=CC=CC(=C43)C2=O
How it was run: as §1

[9] = compound: C1CCN(C1)C(=O)NC2=CC=CC(=C2)NC3=NC=C(C(=N3)NCCC4=CN=CN4)Br
How it was run: as §1

[10] = compound: C1CN(CCC1(CC2=CC=C(C=C2)Cl)N)C3=NC=NC4=C3C=CN4
How it was run: as §1

[11] = compound: C1COCCN1CCN2C3=CC=CC=C3N=C2NC(=O)C4=CC(=CC=C4)[N+](=O)[O-] [IRAK-1-4 Inhibitor I]
How it was run: as §1

[12] = compound: C=CC(=O)N1CCC[C@@H](n2nc(-c3ccc(Oc4ccccc4)cc3)c3c(N)ncnc32)C1 [ibrutinib]
How it was run: as §1

[13] = compound: CC(=O)c1cnc2ccc(-c3cc(Cl)c(O)c(Cl)c3)nc2c1N[C@H]1CC[C@H](CN(C)C)CC1
How it was run: as §1

[14] = compound: CC(C)(C)Cn1c(N)nc2ccc(-c3[nH]c(C(C)(C)C)nc3-c3ccc(F)cc3)nc21 [ralimetinib]
How it was run: as §1

[15] = compound: CC(C)(O)CC(=O)NCCn1ccc2ncnc(Nc3ccc(Oc4cccc(C(F)(F)F)c4)c(Cl)c3)c21
How it was run: as §1

[16] = compound: CC(C)C1=C2N=C(C=C(N2N=C1)NCC3=CC=CC=C3)NCCCCCCN
How it was run: as §1

[17] = compound: CC(C)C[C@@H](C=O)NC(=O)[C@H](CC(C)C)NC(=O)[C@H](CC(C)C)NC(=O)OCc1ccccc1
How it was run: as §1

[18] = compound: CC(C)N(C[C@H]1O[C@@H](n2cnc3c(N)ncnc32)[C@H](O)[C@@H]1O)[C@H]1C[C@@H](CCc2nc3cc(C(C)(C)C)ccc3[nH]2)C1 [pinometostat]
How it was run: as §1

[19] = compound: CC1=C(C(CC(=O)N1)C2=CC=C(C=C2)C(F)(F)F)C(=O)NC3=C(C=C4C(=C3)C=NN4)F
How it was run: as §1

[20] = compound: CC1=C(C2=C(C=C1)C(=O)C3=CC=CC=C3N2CCCN)C
How it was run: as §1

UniProt Q96IV0, sequence (Q96IV0 whole entry, looked up): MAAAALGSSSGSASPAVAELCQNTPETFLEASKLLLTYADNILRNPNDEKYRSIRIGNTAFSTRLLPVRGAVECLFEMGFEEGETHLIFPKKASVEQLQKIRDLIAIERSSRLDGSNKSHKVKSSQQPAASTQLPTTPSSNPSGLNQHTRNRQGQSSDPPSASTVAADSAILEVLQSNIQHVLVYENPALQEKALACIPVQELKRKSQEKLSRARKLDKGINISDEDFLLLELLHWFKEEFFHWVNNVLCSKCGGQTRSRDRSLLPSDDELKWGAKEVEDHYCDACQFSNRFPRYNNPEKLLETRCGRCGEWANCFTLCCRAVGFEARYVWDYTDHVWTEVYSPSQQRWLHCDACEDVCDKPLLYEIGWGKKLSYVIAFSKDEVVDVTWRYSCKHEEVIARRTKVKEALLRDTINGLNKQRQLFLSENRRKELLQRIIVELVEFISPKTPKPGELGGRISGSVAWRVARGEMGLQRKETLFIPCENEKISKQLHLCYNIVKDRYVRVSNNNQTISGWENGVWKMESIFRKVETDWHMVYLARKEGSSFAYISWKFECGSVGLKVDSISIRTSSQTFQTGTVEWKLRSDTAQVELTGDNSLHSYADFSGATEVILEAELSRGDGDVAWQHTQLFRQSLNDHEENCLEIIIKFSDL
UniProt P56556, sequence (P56556 whole entry, looked up): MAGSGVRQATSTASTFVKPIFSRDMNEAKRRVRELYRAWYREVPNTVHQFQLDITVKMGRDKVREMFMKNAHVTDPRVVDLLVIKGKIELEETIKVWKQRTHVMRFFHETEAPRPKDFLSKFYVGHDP
UniProt P48645, sequence (P48645 whole entry, looked up): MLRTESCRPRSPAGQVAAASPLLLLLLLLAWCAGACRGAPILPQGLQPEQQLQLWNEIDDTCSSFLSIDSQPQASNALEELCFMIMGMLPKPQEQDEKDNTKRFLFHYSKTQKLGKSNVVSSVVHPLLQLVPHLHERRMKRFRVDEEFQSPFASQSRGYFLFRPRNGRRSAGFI
UniProt P52948, sequence (P52948 whole entry, looked up): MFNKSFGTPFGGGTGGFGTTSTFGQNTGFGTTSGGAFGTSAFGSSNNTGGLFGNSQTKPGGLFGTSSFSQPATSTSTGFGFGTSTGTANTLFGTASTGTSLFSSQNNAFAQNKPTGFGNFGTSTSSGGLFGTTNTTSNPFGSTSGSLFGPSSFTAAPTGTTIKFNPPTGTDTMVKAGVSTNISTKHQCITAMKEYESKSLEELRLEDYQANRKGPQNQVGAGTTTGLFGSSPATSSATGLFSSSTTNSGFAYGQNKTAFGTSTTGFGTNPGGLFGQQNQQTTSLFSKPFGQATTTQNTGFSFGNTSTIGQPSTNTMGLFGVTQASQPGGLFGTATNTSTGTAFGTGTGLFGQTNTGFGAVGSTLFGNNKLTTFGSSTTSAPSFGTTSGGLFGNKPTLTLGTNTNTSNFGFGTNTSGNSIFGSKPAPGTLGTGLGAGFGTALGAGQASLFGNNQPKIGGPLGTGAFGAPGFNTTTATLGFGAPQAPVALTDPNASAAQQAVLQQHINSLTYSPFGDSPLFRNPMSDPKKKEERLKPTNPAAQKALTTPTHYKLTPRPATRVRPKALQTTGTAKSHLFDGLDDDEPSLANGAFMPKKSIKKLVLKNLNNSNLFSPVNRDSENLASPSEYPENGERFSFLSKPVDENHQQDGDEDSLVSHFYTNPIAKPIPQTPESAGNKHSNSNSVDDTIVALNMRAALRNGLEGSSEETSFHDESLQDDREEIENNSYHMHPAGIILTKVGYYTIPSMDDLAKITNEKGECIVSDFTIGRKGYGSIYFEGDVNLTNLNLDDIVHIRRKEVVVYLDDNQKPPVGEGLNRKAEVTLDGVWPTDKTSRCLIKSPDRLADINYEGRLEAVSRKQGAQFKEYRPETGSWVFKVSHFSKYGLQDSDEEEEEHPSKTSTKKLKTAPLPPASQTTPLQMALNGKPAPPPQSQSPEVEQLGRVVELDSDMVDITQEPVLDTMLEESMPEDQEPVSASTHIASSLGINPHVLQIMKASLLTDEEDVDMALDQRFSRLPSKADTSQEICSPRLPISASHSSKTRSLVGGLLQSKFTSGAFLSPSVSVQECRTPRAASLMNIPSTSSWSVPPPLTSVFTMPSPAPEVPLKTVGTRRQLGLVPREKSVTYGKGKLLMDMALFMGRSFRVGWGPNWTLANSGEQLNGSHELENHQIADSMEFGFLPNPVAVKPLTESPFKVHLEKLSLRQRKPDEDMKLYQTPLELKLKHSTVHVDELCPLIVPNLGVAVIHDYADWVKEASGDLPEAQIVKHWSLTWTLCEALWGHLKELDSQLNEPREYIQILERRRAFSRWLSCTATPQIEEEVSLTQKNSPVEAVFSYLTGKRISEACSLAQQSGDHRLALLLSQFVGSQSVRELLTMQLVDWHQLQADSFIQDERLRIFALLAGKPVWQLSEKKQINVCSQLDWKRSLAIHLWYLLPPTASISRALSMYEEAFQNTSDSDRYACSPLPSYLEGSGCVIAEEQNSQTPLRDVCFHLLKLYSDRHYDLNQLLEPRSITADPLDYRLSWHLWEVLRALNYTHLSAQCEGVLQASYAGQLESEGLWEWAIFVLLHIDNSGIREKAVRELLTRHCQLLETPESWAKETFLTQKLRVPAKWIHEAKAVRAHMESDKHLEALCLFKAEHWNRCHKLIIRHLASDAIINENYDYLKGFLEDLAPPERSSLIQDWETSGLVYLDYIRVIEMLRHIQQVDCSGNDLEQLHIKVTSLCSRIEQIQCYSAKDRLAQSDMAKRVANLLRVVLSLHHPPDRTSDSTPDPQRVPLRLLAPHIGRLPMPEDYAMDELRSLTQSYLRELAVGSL
UniProt Q8N4C8, sequence (Q8N4C8 whole entry, looked up): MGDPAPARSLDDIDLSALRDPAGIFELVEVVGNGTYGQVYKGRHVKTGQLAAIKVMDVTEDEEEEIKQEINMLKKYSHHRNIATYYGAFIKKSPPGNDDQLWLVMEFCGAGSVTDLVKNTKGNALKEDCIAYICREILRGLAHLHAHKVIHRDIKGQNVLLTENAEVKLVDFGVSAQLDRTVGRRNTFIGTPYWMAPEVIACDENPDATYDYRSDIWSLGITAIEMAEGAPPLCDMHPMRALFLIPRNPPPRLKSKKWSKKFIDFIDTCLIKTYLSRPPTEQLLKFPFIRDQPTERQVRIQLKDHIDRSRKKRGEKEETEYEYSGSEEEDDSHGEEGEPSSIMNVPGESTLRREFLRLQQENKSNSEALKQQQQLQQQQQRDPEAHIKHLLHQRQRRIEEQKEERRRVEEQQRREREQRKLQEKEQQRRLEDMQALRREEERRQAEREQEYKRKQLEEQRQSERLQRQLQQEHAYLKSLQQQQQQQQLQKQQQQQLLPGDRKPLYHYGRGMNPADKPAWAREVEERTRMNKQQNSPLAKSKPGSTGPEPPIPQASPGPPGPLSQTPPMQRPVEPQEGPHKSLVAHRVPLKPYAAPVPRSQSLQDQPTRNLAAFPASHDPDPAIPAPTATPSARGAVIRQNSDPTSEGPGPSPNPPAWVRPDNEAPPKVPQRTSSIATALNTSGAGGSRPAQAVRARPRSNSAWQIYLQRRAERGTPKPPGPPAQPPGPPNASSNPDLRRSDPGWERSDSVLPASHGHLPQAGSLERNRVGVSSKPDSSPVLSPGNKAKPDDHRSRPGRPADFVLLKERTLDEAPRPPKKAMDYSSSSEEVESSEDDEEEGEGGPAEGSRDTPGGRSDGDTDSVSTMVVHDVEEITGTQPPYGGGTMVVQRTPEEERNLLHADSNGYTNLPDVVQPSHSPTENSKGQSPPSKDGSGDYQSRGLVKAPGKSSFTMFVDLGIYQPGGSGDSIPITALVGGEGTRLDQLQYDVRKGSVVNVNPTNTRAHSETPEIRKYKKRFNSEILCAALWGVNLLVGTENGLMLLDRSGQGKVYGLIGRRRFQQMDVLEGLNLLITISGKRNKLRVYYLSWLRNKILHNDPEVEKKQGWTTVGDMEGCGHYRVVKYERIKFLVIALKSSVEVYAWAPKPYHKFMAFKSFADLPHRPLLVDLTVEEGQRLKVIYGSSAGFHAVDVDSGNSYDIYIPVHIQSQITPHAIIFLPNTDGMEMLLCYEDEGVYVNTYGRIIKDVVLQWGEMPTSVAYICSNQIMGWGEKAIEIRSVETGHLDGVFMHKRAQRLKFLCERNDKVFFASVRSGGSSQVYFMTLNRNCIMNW
UniProt P30419, sequence (P30419 whole entry, looked up): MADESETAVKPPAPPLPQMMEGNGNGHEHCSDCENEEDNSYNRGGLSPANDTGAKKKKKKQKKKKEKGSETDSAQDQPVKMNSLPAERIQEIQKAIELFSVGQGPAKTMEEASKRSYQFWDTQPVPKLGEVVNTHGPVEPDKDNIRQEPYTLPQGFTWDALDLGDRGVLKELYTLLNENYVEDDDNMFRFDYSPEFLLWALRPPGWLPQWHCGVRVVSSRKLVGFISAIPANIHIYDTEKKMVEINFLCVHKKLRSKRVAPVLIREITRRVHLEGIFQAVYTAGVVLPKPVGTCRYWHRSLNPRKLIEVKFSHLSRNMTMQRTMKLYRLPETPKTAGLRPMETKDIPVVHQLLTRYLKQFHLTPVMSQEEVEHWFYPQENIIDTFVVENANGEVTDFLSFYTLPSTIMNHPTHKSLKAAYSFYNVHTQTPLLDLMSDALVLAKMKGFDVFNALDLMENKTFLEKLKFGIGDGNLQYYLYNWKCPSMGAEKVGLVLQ
UniProt Q15738, sequence (Q15738 whole entry, looked up): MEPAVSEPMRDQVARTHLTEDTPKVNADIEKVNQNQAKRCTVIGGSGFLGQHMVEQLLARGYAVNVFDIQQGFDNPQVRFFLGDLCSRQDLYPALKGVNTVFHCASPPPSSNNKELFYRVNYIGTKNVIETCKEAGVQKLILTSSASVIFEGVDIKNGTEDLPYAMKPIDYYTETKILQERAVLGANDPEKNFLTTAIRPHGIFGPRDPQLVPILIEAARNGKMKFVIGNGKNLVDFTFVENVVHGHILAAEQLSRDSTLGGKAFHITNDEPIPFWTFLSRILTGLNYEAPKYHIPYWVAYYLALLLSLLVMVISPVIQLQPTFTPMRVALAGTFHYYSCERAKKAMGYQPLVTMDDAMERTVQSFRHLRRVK

| Target | log2 fold change [1] | log2 fold change [2] | log2 fold change [3] | log2 fold change [4] | log2 fold change [5] | log2 fold change [6] | log2 fold change [7] | log2 fold change [8] | log2 fold change [9] | log2 fold change [10] | log2 fold change [11] | log2 fold change [12] | log2 fold change [13] | log2 fold change [14] | log2 fold change [15] | log2 fold change [16] | log2 fold change [17] | log2 fold change [18] | log2 fold change [19] | log2 fold change [20] |
| --- | --- | --- | --- | --- | --- | --- | --- | --- | --- | --- | --- | --- | --- | --- | --- | --- | --- | --- | --- | --- |
| NDUFA9 (UniProt Q16795) | -0.031 | 0.035 | 0.059 | 0.03 | 0.031 | -0.016 | 0.025 | 0.047 | 0.005 | 0.024 | 0.003 | -0.036 | -0.037 | -0.011 | -0.211 | -0.101 | 0 | -0.006 | -0.01 | 0.086 |
| PACS1 (UniProt Q6VY07) | 0.027 | 0.036 | -0.049 | 0.01 | 0.016 | -0.077 | -0.039 | -0.084 | -0.048 | -0.063 | -0.002 | -0.016 | -0.297 (active) | -0.024 | -0.014 | -0.011 | 0 | -0.029 | -0.098 | -0.007 |
| MRPS35 (UniProt P82673) | -0.068 | -0.028 | -0.048 | 0.14 | 0.003 | -0.043 | 0.022 | 0.096 | 0.042 | -0.08 | -0.035 | 0.004 | -0.082 | -0.035 | -0.047 | -0.024 | 0.083 | 0.078 | 0.006 | -0.186 |
| NSDHL (UniProt Q15738) | -0.007 | 0.107 | 0.047 | 0.021 | 0 | -0.149 | 0.065 | 0.059 | -0.039 | -0.005 | 0.004 | 0.193 | -0.049 | -0.01 | 0.173 | -0.084 | -0.024 | -0.078 | -0.021 | 0.056 |
| OXSM (UniProt Q9NWU1) | -0.079 | 0.024 | 0.005 | 0.055 | -0.052 | -0.001 | 0.053 | -0.034 | -0.042 | 0.019 | 0.032 | 0.064 | 0.017 | 0.008 | 0.031 | 0.041 | -0.025 | -0.067 | -0.023 | -0.011 |
| NDUFA6 (UniProt P56556) | 0.014 | 0.133 | 0.11 | -0.015 | -0.045 | 0.002 | 0.104 | 0.042 | -0.031 | -0.008 | -0.004 | -0.031 | -0.092 | -0.046 | -0.214 | -0.05 | -0.045 | -0.083 | -0.03 | 0.175 |
| NFATC2 (UniProt Q13469) | -0.049 | 0.147 | -0.002 | 0.012 | 0.04 | -0.132 | 0.053 | -0.109 | -0.201 | 0.007 | -0.075 | -0.008 | -0.635 (active) | -0.001 | 0.011 | -0.055 | 0.099 | 0.102 | 0.013 | -0.033 |
| NMU (UniProt P48645) | -0.003 | 0.072 | -0.02 | 0.063 | -0.123 | 0.094 | -0.129 | -0.018 | 0.025 | 0.133 | -0.052 | 0.027 | 0.034 | 0.063 | 0.011 | 0.123 | 0.313 | -0.106 | 0.03 | -0.174 |
| MRPS25 (UniProt P82663) | -0.069 | -0.023 | -0.022 | 0.084 | -0.048 | 0 | 0.083 | 0.061 | -0.036 | -0.068 | -0.059 | 0.12 | -0.021 | -0.007 | 0.074 | -0.071 | 0.017 | -0.018 | -0.106 | -0.091 |
| NUP98 (UniProt P52948) | 0.063 | 0.01 | -0.085 | -0.013 | -0.011 | 0.035 | -0.015 | -0.217 | -0.06 | -0.012 | -0.021 | -0.048 | -0.146 | 0.04 | 0 | -0.071 | 0.041 | 0.03 | -0.019 | 0.013 |
| NMNAT1 (UniProt Q9HAN9) | 0.033 | -0.145 | -0.302 | -0.111 | -0.032 | 0.03 | -0.102 | -0.008 | 0.157 | -0.046 | -0.007 | 0.073 | 0.05 | 0.18 | 0.13 | 0.093 | 0.168 | 0.429 | 0.051 | -0.674 (active) |
| MRPL47 (UniProt Q9HD33) | -0.189 | -0.107 | -0.098 | 0.096 | -0.002 | -0.047 | -0.012 | 0.094 | -0.004 | -0.273 | -0.11 | 0.022 | 0.003 | 0.056 | 0.016 | -0.001 | 0.071 | 0.181 | 0.047 | -0.083 |
| NGLY1 (UniProt Q96IV0) | 0.035 | -0.06 | -0.036 | -0.014 | 0.17 | 0.023 | -0.001 | 0.045 | -0.023 | -0.024 | -0.091 | -0.052 | -0.059 | 0.018 | -0.07 | -0.071 | 0.036 | 0.088 | 0.04 | 0.123 |
| NMT1 (UniProt P30419) | -0.002 | 0.001 | 0.039 | -0.009 | -0.01 | 0.07 | -0.002 | 0.05 | 0.036 | -0.363 (active) | 0.023 | 0.028 | 0.017 | 0.017 | -0.047 | -0.053 | 0.008 | 0.037 | 0.009 | -0.051 |
| NFE2 (UniProt Q16621) | 0.009 | 0.005 | -0.025 | -0.001 | -0.002 | 0.158 | -0.012 | -0.009 | -0.02 | -0.019 | 0.053 | -0.039 | 0.016 | -0.06 | 0.01 | -0.119 | 0.184 | -0.001 | 0.037 | -0.285 (active) |
| MINK1 (UniProt Q8N4C8) | -0.05 | 0.053 | -0.071 | 0.036 | -0.045 | 0.001 | -0.064 | -0.203 | -0.003 | -0.008 | -0.018 | 0.038 | -0.715 (active) | -0.081 | 0.053 | 0.021 | 0.044 | 0.049 | -0.017 | 0.061 |
